Columns and labels:
Settings in all cases: concentration: 1 μM, replicates: in singlicate; n = 1
[1] = test system: FGFR1
[2] = test system: FGFR2
[3] = test system: FGFR3
[4] = test system: FGFR4
[5] = test system: FGR
[6] = test system: FLT1
[7] = test system: FLT3-autoinhibited
[8] = test system: FLT3
[9] = test system: FLT4
[10] = test system: FRK
[11] = test system: FYN
[12] = test system: GAK
[13] = test system: T1, GCN2(Kin.Dom.2,S808G)
T1 construct: gene EIF2AK4

[14] = test system: GRK1
[15] = test system: T2, GRK2
T2 construct: gene ADRBK1

[16] = test system: T3, GRK3
T3 construct: gene ADRBK2

[17] = test system: GRK4
[18] = test system: GRK7
[19] = test system: GSK3A
[20] = test system: GSK3B
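Note: KINOMEscan kinase panel screen.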

Row | SMILES | %Inh [1] [%] | %Inh [2] [%] | %Inh [3] [%] | %Inh [4] [%] | %Inh [5] [%] | %Inh [6] [%] | %Inh [7] [%] | %Inh [8] [%] | %Inh [9] [%] | %Inh [10] [%] | %Inh [11] [%] | %Inh [12] [%] | %Inh [13] [%] | %Inh [14] [%] | %Inh [15] [%] | %Inh [16] [%] | %Inh [17] [%] | %Inh [18] [%] | %Inh [19] [%] | %Inh [20] [%]
1 | c1ccc(-c2n[nH]cc2Nc2ccnc3ccccc23)nc1 [GW694077] | 0 | 0 | 0 | 0 | 10 | 26 | 8 | 12 | 11 | 0 | 36 | 100 | 0 | 7 | 0 | 33 | 81 | 0 | 0 | 7
2 | CNC(=O)c1ccccc1Nc1nc(Nc2ccc(N3CCOCC3)cc2)ncc1Cl.Cl [GSK1576028] | 99.7 | 97.2 | 99 | 92.3 | 98.1 | 89 | 96.2 | 99.3 | 99.9 | 86 | 98.3 | 96.9 | 100 | 15 | 13 | 0 | 84 | 3 | 76 | 72
3 | CCCCc1nn2ncccc2c1-c1ccnc(Nc2ccc(N3CCN(C)CC3)cc2)n1 [GW684941] | 97.9 | 96.9 | 89 | 68 | 91.9 | 98 | 93.3 | 99.5 | 95.6 | 95 | 58 | 91.7 | 93 | 0 | 0 | 62 | 16 | 0 | 7 | 5
4 | COc1ccc(CNC(=O)NC2CCN(c3ccnc(Nc4ccc(F)cc4)n3)CC2)cc1 [GSK1379788] | 0 | 0 | 8 | 0 | 19 | 16 | 0 | 0 | 0 | 0 | 8 | 0 | 0 | 0 | 0 | 57 | 0 | 0 | 2 | 0
5 | Cc1cccc(NC(=O)Nc2ccc(Oc3ncnc4ccn(C)c34)cc2)c1 | 0 | 0 | 0 | 0 | 0 | 99.3 | 64 | 100 | 73 | 10 | 0 | 0 | 0 | 4 | 0 | 0 | 0 | 0 | 0 | 0
6 | CC(=O)Nc1nc2cnc(Nc3cc(NC(=O)c4cccc(C5(C#N)CC5)c4Cl)ccc3C)nc2s1 | 2 | 15 | 0 | 0 | 52 | 44 | 0 | 0 | 60 | 93.2 | 50 | 0 | 19 | 6 | 0 | 14 | 14 | 15 | 0 | 0
7 | COc1cccc(C(=O)Nc2cccc(Oc3ccc4nc(NC(=O)C5CC5)cn4n3)c2)c1 | 22 | 88 | 41 | 48 | 98 | 99.9 | 24 | 89 | 100 | 94.9 | 84 | 33 | 22 | 17 | 0 | 0 | 0 | 0 | 8 | 10
8 | Cc1ccc(C)c(NC(=O)NC2CCN(c3ccnc(Nc4ccc(F)cc4)n3)C2)c1 (centres unmarked) [GSK1379720] | 0 | 14 | 2 | 5 | 24 | 9 | 0 | 0 | 0 | 14 | 27 | 0 | 0 | 0 | 0 | 60 | 7 | 0 | 0 | 0
9 | Nc1ncc(-c2cccnc2)c2scc(-c3ccc4c(c3)CCN4C(=O)Cc3ccccc3)c12 [GSK683281] | 31 | 10 | 7 | 12 | 25 | 47 | 5 | 83 | 35 | 6 | 32 | 23 | 75 | 0 | 0 | 0 | 22 | 0 | 24 | 29
10 | Cl.Cl.NCC(NC(=O)c1cc(-c2ccccc2)c(-c2ccnc3[nH]ccc23)s1)c1ccccc1 (centres unmarked) [GSK1321561] | 15 | 14 | 19 | 0 | 35 | 10 | 0 | 0 | 2 | 72 | 59 | 86 | 0 | 9 | 0 | 15 | 0 | 25 | 31 | 26
11 | COc1cc(Nc2nccc(-c3c(-c4cccc(NC(=O)c5c(F)cccc5F)c4)nn4ccccc34)n2)cc(OC)c1OC [GSK323521] | 17 | 0 | 12 | 0 | 27 | 41 | 0 | 98.4 | 20 | 11 | 23 | 28 | 29 | 13 | 0 | 0 | 16 | 0 | 0 | 23
12 | FC(F)(F)c1ccc(/C=C/c2cncnc2Nc2ccc3[nH]c(Cc4ccccc4)nc3c2)cc1 [GW709199] | 20 | 0 | 0 | 4 | 34 | 12 | 0 | 19 | 0 | 10 | 10 | 0 | 0 | 11 | 0 | 0 | 18 | 0 | 39 | 0
13 | Cn1cc(-c2ccc3c(c2)CCN3C(=O)Cc2cccc(F)c2)c2c(N)ncnc21 [GSK2603358] | 0 | 0 | 0 | 0 | 46 | 63 | 0 | 66 | 6 | 0 | 0 | 16 | 33 | 0 | 0 | 36 | 0 | 0 | 4 | 12
14 | Cn1cc(-c2[nH]c3cc(NC(=O)[C@H](N)C4CCCCC4)cc4c3c2C=NNC4=O)cn1 | 97.9 | 89 | 86 | 97.3 | 87 | 81 | 96.3 | 100 | 99.5 | 0 | 89 | 99.8 | 99.3 | 11 | 96.9 | 100 | 97.1 | 40 | 0 | 2
15 | O=C(O)C(F)(F)F.O=C(O)C(F)(F)F.O=c1[nH]ccc2nc(N[C@@H]3CCCNC3)nc(Nc3ccc(S(=O)(=O)N4CCOCC4)cc3)c12 [GSK2177277] | 81 | 60 | 62 | 0 | 91.2 | 68 | 99.6 | 99.3 | 98.7 | 39 | 61 | 97.4 | 100 | 96.6 | 72 | 88 | 92.2 | 96 | 99.3 | 98.2
16 | COc1cc(Nc2nccc(N3CCC(NC(=O)Nc4cccc(C(C)=O)c4)C3)n2)cc(OC)c1OC (centres unmarked) [GSK1379753] | 3 | 0 | 9 | 14 | 14 | 19 | 0 | 63 | 6 | 0 | 40 | 34 | 0 | 2 | 0 | 16 | 0 | 0 | 0 | 1

Reference: publication PMC5540273 (PLoS ONE, 2017)
